Hits are enriched below; roughly 2.9% of the tested compounds scored in any of these assays.
MEKK2mut PB1 HTS: signal of MEK5 binding to mutant human MEKK2 PB1 domain; bead flow cytometry, Alexa488-MEK5 binding to MEKK2 mutant; percent response, % at 10 µM; 0.35% of 290,000 active; AID 1530; in the data active means percent response above about 24%, passing the limit was not always enough
GRK2 aptamer HTS: inhibitors of human GRK2 displacing RNA aptamer. 0.59% of 330,000 active. P25098. bead flow cytometry, FAM-aptamer displacement from GRK2. inhibition of aptamer binding, % at 10 µM;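 active means inhibition of aptamer binding above 40%, roughly 3 SD of noise, on plates passing a quality check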;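 further: median bead fluorescence of bound FAM aptamer so fluorescent compounds give negative values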
B2AR ag: activates human beta-2 adrenergic receptor causing internalization; AID 504454; P07550; 0.43% of 340,000 active; Am2.2-beta2AR cells, FAP receptor internalization, flow cytometry; response, % (test concentration not listed);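 active means response above a set limit, near 3 SD of response in nonfluorescent compounds, cut at about 42% in these data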
MEKK3 PB1 HTS: MEKK3-MEK5 PB1 interaction, increase or decrease. binding response (% of control), % at 10 µM. 1.4% of 290,000 active. bead-based flow cytometry, Alexa488-MEK5 binding to MEKK3; actives lie on both sides; 0 = blocked by unlabeled MEK5, 100 = vehicle;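 active means binding response more than 3 SD above or below the average of its plate-row segment, actives on both sides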;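 further: Alexa488 bead fluorescence after subtracting the streptavidin-only scavenger bead signal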
Target sequence (Q99759 whole entry, looked up): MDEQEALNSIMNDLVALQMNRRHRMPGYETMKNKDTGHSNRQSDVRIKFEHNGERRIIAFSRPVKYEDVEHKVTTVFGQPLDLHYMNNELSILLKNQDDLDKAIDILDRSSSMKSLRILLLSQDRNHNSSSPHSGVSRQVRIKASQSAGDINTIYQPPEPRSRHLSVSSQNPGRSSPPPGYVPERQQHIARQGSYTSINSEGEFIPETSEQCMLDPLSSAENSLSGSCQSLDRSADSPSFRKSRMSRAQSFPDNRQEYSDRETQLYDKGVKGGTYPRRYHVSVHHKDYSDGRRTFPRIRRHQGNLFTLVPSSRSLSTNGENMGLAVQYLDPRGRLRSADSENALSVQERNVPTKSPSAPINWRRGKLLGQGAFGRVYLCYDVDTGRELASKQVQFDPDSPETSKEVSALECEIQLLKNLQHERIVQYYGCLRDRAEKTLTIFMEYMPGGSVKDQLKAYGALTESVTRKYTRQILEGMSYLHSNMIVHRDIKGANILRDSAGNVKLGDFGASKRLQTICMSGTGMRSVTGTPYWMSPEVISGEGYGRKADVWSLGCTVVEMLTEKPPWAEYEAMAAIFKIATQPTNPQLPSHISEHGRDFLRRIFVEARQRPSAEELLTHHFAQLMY
MEKK2 WT-MEK5: raises or lowers MEK5 binding to wildtype human MEKK2 PB1 domain; Q9Y2U5; bead flow cytometry, Alexa488-MEK5 binding to MEKK2 WT; actives lie on both sides; binding response (% of control), % at 10 µM; 1.1% of 290,000 active; AID 1531; in the data active means binding response below about 67% or above about 130%
MEKK2wt confirm: raises or lowers MEK5 binding to wildtype human MEKK2, retest | shares compounds with MEKK3 PB1 HTS | bead flow cytometry, Alexa488-MEK5 binding to MEKK2 WT; actives lie on both sides | binding response (% of control), % at 10 µM | 2.4% of 5,900 active | AID 1892; in the data active means binding response below about 16% or above about 210%; inactive means in between
MEKK2mut confirm: signal of MEK5 binding to mutant human MEKK2, retest; percent response, % at 10 µM; shares compounds with MEKK3 PB1 HTS; bead flow cytometry, Alexa488-MEK5 binding to MEKK2 mutant; 2% of 5,900 active; in the data active means percent response mostly above about 71%, no sharp cut-off; inactive means mostly below about 38%;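 further: higher means compound restores mutant binding toward wildtype level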
MEKK3-MEK5 inh: confirmation of inhibitors of MEK5 binding to human MEKK3; shares compounds with MEKK3 PB1 HTS; bead flow cytometry, Alexa488-MEK5 binding to MEKK3; stronger effect = lower value; binding response (% of control), % at 10 µM; 1.8% of 5,900 active; AID 1894;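 active means binding response below 72% of control, or above a set upper limit, though filed actives all read lower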;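 further: 100% = DMSO only wells and 0% = binding blocked by excess unlabeled MEK5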
An asterisk follows results filed as active; x = not tested or not shown; [ ] = another dose, or the depositor's remark.

SMILES	MEKK2mut PB1 HTS	GRK2 aptamer HTS	B2AR ag	MEKK3 PB1 HTS	MEKK2 WT-MEK5	MEKK2wt confirm	MEKK2mut confirm	MEKK3-MEK5 inh
CSc1ncc(Cl)c(C(=O)Nc2cccc3ccccc23)n1	0	2	10	128*	102	101	-2	99
CN1CCN(C(=O)CNC(=O)C23CC4CC(CC(C4)C2)C3)CC1	x	0	7	x	x	x	x	x
CCCCCc1cc(=O)oc2c(C(CCN(CC)CC)c3ccc(N(C)C)cc3)c(OC)cc(OC)c12 (configuration not stated)	23	0	11	108	166*	185	37	109
CCN(CC)S(=O)(=O)c1ccc(NC(=O)c2cccc3c2C(=O)N(CCOC)C3)cc1	0	0	-7	132*	108	102	-5	101
CCOc1ccccc1CNC(=O)C1CCN(c2nc3ccccc3o2)CC1	x	0	-5	x	x	x	x	x
COc1ccccc1CCc1nnc(CCC(=O)NC(C)Cn2nc(C)cc2C)o1 (configuration not stated)	-18	0	-2	37*[inhibitor]	50	104	4	107
Cc1ccccc1C(=O)NCC(=O)OCCOc1ccc(C(C)C)c(C)c1	x	3	-3	x	x	x	x	x
CCc1cc(C(=O)N(C)CC(=O)Nc2c(Cl)cccc2Cl)sc1C	x	0	1	x	x	x	x	x
O=C(Nc1cccc(F)c1)C1CCN(C(=O)c2ccc(Cl)cc2)CC1	1	0	-8	145*	105	99	-6	97
CC(=O)N/C(=C\c1ccccc1)C(=O)OCC(=O)N(CC(C)C)c1c(N)n(Cc2ccccc2)c(=O)[nH]c1=O	x	4	-11	x	x	x	x	x
CCCCCc1ccc(OCCCC[n+]2ccc(C)cc2)c(CCCCC)c1	16	0	8	106	186*	177	40	110
N#CC1=C(N)Oc2n[nH]c(-c3ccccc3)c2C1c1cccnc1 (configuration not stated)	-4	4	0	97	96	x	x	x
Cc1nc2sccn2c(=O)c1S(=O)(=O)N1CCN(c2ccccc2)CC1	-1	0	9	101	99	x	x	x
Cc1c(Cl)cnc(NC(=O)COC(=O)Cc2coc3ccc4ccccc4c23)c1Cl	0	3	3	131*	102	80	-14	84
Cc1cc(C)cc(N(C(=O)C2CCCC2)C2C=CS(=O)(=O)C2)c1 (configuration not stated)	-13	0	9	76*[inhibitor]	78	105	7	106
N=c1n(Cc2ccccc2)c2ccccc2n1Cc1ccccc1	-2	0	21	95	106	x	x	x
COc1ccc(S(=O)(=O)N(C)C[C@@H]2Oc3c(NS(C)(=O)=O)cccc3C(=O)N([C@@H](C)CO)C[C@H]2C)cc1	x	0	3	x	x	x	x	x
CN(C(=O)COC(=O)C(Cc1ccccc1)NC(=O)c1ccccc1)c1ccccc1 (configuration not stated)	0	0	7	134*	106	101	-8	98
CN(C)c1ccc(C(=O)n2nnc3ccccc32)cc1	-24	4	4	1.0*[inhibitor]	-7.0*[inhibitor]	103	2	102
CC(CNC(=O)CC(C)(C)C)NC(=O)CC(C)(C)C (configuration not stated)	7	0	-4	123*	102	94	0	102
C(=C\c1ccccc1)/C=N/Nc1nncc(-c2ccccc2)n1	0	0	x	131*	109	100	-1	100
COc1cccc2cc(C(=O)NCC3CCCO3)c(=O)oc12 (configuration not stated)	x	0	3	x	x	x	x	x
CCC1(CC)C(=O)C2=C3C1[C@H](C(=O)OC)CC(C(=O)OC)C[C@H]3n1c(=O)n(-c3ccccc3)c(=O)n1[C@H]2C (some centres not stated)	-4	0	x	80*[inhibitor]	86	96	1	97
O=C(N/N=C/c1cn(Cc2ccccc2)c2ccccc12)c1ccncc1	-2	0	-1	98	95	x	x	x
Cc1cccc2cc(/C=N/Nc3ccc(C(=O)O)cc3)c(Cl)nc12	-37	3	12	66*[inhibitor]	67	74	-13	79
SMILES	MEKK2mut PB1 HTS	GRK2 aptamer HTS	B2AR ag	MEKK3 PB1 HTS	MEKK2 WT-MEK5	MEKK2wt confirm	MEKK2mut confirm	MEKK3-MEK5 inh
C/C(=N\NC(=O)c1cccc([N+](=O)[O-])c1)c1ccncc1	-17	1	-2	49*[inhibitor]	55	103	2	103
Cn1cnnc1Sc1ccc(C(=O)OCC(=O)Nc2cc(Cl)cc(Cl)c2)cc1[N+](=O)[O-]	3	0	13	137*	119	124	15	99
CC1CCC2(CC1)NC(=O)N(CC(=O)Nc1cccc(C#N)c1)C2=O (configuration not stated)	x	1	0	x	x	x	x	x
O=C(C[n+]1ccc(Cc2ccccc2)cc1)Nc1ccccc1	64*	2	1	86	125	111	3	98
NCCCCCCNS(=O)(=O)c1cccc2c(Cl)cccc12	10	0	26	116	140*	112	2	98
CCCC[C@@H](CNC)NC[C@H](Cc1ccc(O)cc1)NCCc1ccc(OCC)cc1	5	0	3	103	153*	142	26	102
CC(C)CN1C(=O)C(=O)N(CC(=O)c2ccc3c(c2)CCCC3)C1=O	x	0	-7	x	x	x	x	x
COc1ccc(N2C(=O)c3cccc4cc(Br)cc(c34)C2=O)cc1	-18	0	-19	73*[inhibitor]	91	96	-3	97
O=C(O)C(CCc1ccccc1)(Cc1ccccc1)C(=O)O	x	x	5	x	x	x	x	x
CCOC(=O)C1CCCN(S(=O)(=O)c2cc3[nH]c(=O)c(=O)[nH]c3cc2C)C1 (configuration not stated)	-2	3	-7	98	97	x	x	x
CC(=O)Nc1ccc(OS(=O)(=O)c2ccc([N+](=O)[O-])cc2)cc1	-11	3	-5	105	100	x	x	x
COC(=O)c1ccc(CNC(=O)COC(=O)C23CC4CC(CC(C4)C2)C3)cc1	-2	0	2	75*[inhibitor]	93	99	-1	105
COc1cc(C2CC(=O)Oc3c(C(CCN4CCCC(C)C4)c4ccc(N(C)C)cc4)c(OC)cc(OC)c32)cc(OC)c1OC (configuration not stated)	5	x	24	124	154*	119	13	105
O=C(Nc1ccnn1C1CCN(C/C=C/c2ccccc2)CC1)c1cccc(F)c1	16	0	0	107	140*	122	11	107
COC(=O)c1[nH]c2cc(OC)ccc2c1NC(=O)CCN1CCSCC1	7	0	-3	124*	125	98	2	100
O=C(COc1ccc2c(c1)CCC2)N1CCN(c2ccccc2F)CC1	0	4	-4	142*	109	108	6	104
